{"source": "PubChem BioAssay (EPA / NIEHS)", "note": "Records with an inconclusive call do not appear. Activity calls are given as the source filed them. How the source made its calls, unless noted: active means hit-call score of the fitted dose curve at least 0.9, where 1 is the maximum; inconclusive means response in the unintended direction; inactive means score below 0.9."}
{"experiment": "STM_H9_CystineISnorm_perc: Stemina devTOX quickPredict H9 human embryonic stem cell (hESC)-based Assay for Cystine (CYSS) Metabolite Biomarker, Normalized (AID 2283713; active means hit-call score of the fitted dose curve at least 0.9, where 1 is the maximum; inactive means score below 0.9)", "in_short": "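Cystine in spent media from the last 24 h of a 72 h H9 hESC exposure (daily re-dosing), measured by UPLC-HRMS. Values normalized to isotopic internal standard, then to 0.1% DMSO; viability via CellTiter-Fluor.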"}
{"compound": "Nc1nc(Cl)nc2c1ncn2[C@H]1C[C@H](O)[C@@H](CO)O1", "AC50": "348 nM (active)"}
{"compound": "O=C(O)c1cccnc1", "outcome": "inactive"}
{"compound": "Cc1cc(Cc2ccc(N)c(C)c2)ccc1N", "outcome": "inactive"}
{"compound": "CC(=O)[C@@]1(O)CC[C@H]2[C@@H]3CCC4=CC(=O)CC[C@]4(C)[C@H]3CC[C@@]21C", "AC50": "80000 nM (active)"}
{"compound": "Nc1nc(=S)c2[nH]cnc2[nH]1", "AC50": "2130 nM (active)"}
{"compound": "O=C1NC(=O)C(c2ccccc2)(c2ccccc2)N1", "outcome": "inactive"}
{"compound": "O=C(O)CN(CC(=O)O)CC(=O)O", "AC50": "14800 nM (active)"}
{"compound": "CCN(CC)CCOc1ccc(C(=C(Cl)c2ccccc2)c2ccccc2)cc1", "AC50": "1170 nM (active)"}
{"compound": "CCCCCCCCCC[N+](C)(C)[O-]", "AC50": "25000 nM (active)"}
{"compound": "CCC(C)N(C)C(=O)c1cc2ccccc2c(-c2ccccc2Cl)n1", "note": "(stereo not given)", "outcome": "inactive"}
{"compound": "CN(C)CCCN1c2ccccc2Sc2ccc(Cl)cc21", "AC50": "751 nM (active)"}
{"experiment": "STM_H9_OrnCyssISnorm_ratio: Stemina devTOX quickPredict H9 human embryonic stem cell (hESC)-based Assay for Ornithine (ORN):Cystine (CYSS) Ratio (AID 2283714)", "in_short": "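Ratio of internal-standard-normalized ornithine to cystine, measured by UPLC-HRMS in spent media from the last 24 h. H9 cells kept pluripotent, dosed 72 h with daily media and compound renewal; DMSO 0.1% serves as baseline.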"}
{"compound": "Nc1nc(Cl)nc2c1ncn2[C@H]1C[C@H](O)[C@@H](CO)O1", "AC50": "621 nM (active)"}
{"compound": "O=C(O)c1cccnc1", "outcome": "inactive"}
{"compound": "Cc1cc(Cc2ccc(N)c(C)c2)ccc1N", "outcome": "inactive"}
{"compound": "CC(=O)[C@@]1(O)CC[C@H]2[C@@H]3CCC4=CC(=O)CC[C@]4(C)[C@H]3CC[C@@]21C", "AC50": "73400 nM (active)"}
{"compound": "Nc1nc(=S)c2[nH]cnc2[nH]1", "AC50": "2970 nM (active)"}
{"compound": "O=C1NC(=O)C(c2ccccc2)(c2ccccc2)N1", "outcome": "inactive"}
{"compound": "O=C(O)CN(CC(=O)O)CC(=O)O", "AC50": "13000 nM (active)"}
{"compound": "CCN(CC)CCOc1ccc(C(=C(Cl)c2ccccc2)c2ccccc2)cc1", "AC50": "2530 nM (active)"}
{"compound": "CCCCCCCCCC[N+](C)(C)[O-]", "AC50": "22100 nM (active)"}
{"compound": "CN(C)CCCN1c2ccccc2Sc2ccc(Cl)cc21", "AC50": "897 nM (active)"}
{"experiment": "CEETOX_H295R_MTT_cell_viability: Viability Assessment in the CeeTox HT-H295R MTT Assay (AID 2283718; active means hit-call score of the fitted dose curve at least 0.9, where 1 is the maximum; inactive means score below 0.9;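 on AC50: curve fitted both ways so AC50 may mark viability loss or gain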)", "in_short": "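MTT reduction (0.5 mg/ml, 4 h at 37 C; absorbance at 570 and 650 nm) gave viability as background-corrected percent change versus controls. H295R cells had 48 h forskolin (10 uM) prestimulation, then 48 h chemical exposure at 0.1% DMSO.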"}
{"compound": "O=C1c2c(O)cccc2Cc2cccc(O)c21", "outcome": "inactive"}
{"compound": "Nc1nc(Cl)nc2c1ncn2[C@H]1C[C@H](O)[C@@H](CO)O1", "AC50": "109 nM (active)"}
{"compound": "Cc1cc(Cc2ccc(N)c(C)c2)ccc1N", "outcome": "inactive"}
{"compound": "S=c1[nH]c2ccccc2s1", "outcome": "inactive"}
{"compound": "CC(=O)[C@@]1(O)CC[C@H]2[C@@H]3CCC4=CC(=O)CC[C@]4(C)[C@H]3CC[C@@]21C", "outcome": "inactive"}
{"compound": "Nc1nc(=S)c2[nH]cnc2[nH]1", "AC50": "2520 nM (active)"}
{"compound": "O=C(O)CN(CC(=O)O)CC(=O)O", "outcome": "inactive"}
{"compound": "CCN(CC)CCOc1ccc(C(=C(Cl)c2ccccc2)c2ccccc2)cc1", "outcome": "inactive"}
{"compound": "CCCCCCCCCC[N+](C)(C)[O-]", "outcome": "inactive"}
{"compound": "Cc1c(C)c2c(c(C)c1O)CCC(C)(COc1ccc(CC3SC(=O)NC3=O)cc1)O2", "note": "(stereo not given)", "AC50": "32.1 nM (active)"}
{"compound": "CCC(C)N(C)C(=O)c1cc2ccccc2c(-c2ccccc2Cl)n1", "note": "(stereo not given)", "outcome": "inactive"}
{"compound": "CN(C)C(=O)NC1(c2ccccc2)CCN(CCC[C@]2(c3ccc(Cl)c(Cl)c3)CCCN(C(=O)c3ccccc3)C2)CC1", "outcome": "inactive"}
{"experiment": "Tanguay_ZF_120hpf_ActivityScore_legacy: (Legacy) Oregon State University Tanguay Lab 120 Hour Post-fertilization zebrafish Assay Score for Activity (AID 2283742);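 on AC50: dechorionated Tropical 5D wild-type zebrafish embryos held singly per well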", "in_short": "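Binary scoring of mortality and morphology by brightfield at 24 and 120 hpf, summarised into one activity score from 18 components relative to DMSO. Wild-type Tropical 5D zebrafish, chorion removed at 4 hpf, static exposure 6–120 hpf, 28 °C.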"}
{"compound": "CC(=O)OC1CC(C)OC(C)O1", "note": "(stereo not given)", "outcome": "inactive"}
{"compound": "CCCCC(CC)CO", "note": "(stereo not given)", "outcome": "inactive"}
{"compound": "C#CC(O)C(CC)CCCC", "note": "(stereo not given)", "outcome": "inactive"}
{"compound": "O=C1c2c(O)cccc2Cc2cccc(O)c21", "outcome": "inactive"}
{"compound": "Nc1nc(Cl)nc2c1ncn2[C@H]1C[C@H](O)[C@@H](CO)O1", "outcome": "inactive"}
{"compound": "OCC(CO)n1cnc(-c2ccc(F)cc2)c1-c1ccnc(Oc2ccccc2)n1", "outcome": "inactive"}
{"compound": "CCCCCCCCCCCCCCOS(=O)(=O)O", "AC50": "32800 nM (active)"}
{"compound": "CC(C)COC(=O)CCCCC(=O)OCC(C)C", "outcome": "inactive"}
{"compound": "O=C(O)c1cccnc1", "outcome": "inactive"}
{"compound": "Cc1cc(Cc2ccc(N)c(C)c2)ccc1N", "outcome": "inactive"}
{"compound": "OCC(O)CO", "outcome": "inactive"}
{"compound": "CC(=O)[C@@]1(O)CC[C@H]2[C@@H]3CCC4=CC(=O)CC[C@]4(C)[C@H]3CC[C@@]21C", "outcome": "inactive"}
{"compound": "c1ccc2occc2c1", "outcome": "inactive"}
{"compound": "Nc1nc(=S)c2[nH]cnc2[nH]1", "outcome": "inactive"}
{"compound": "O=C1NC(=O)C(c2ccccc2)(c2ccccc2)N1", "outcome": "inactive"}
{"compound": "O=C(O)CN(CC(=O)O)CC(=O)O", "outcome": "inactive"}
{"compound": "CCN(CC)CCOc1ccc(C(=C(Cl)c2ccccc2)c2ccccc2)cc1", "AC50": "37800 nM (active)"}
{"compound": "CCCCCCCCCC[N+](C)(C)[O-]", "outcome": "inactive"}
{"compound": "Cc1occc(=O)c1O", "outcome": "inactive"}
{"compound": "Cc1c(C)c2c(c(C)c1O)CCC(C)(COc1ccc(CC3SC(=O)NC3=O)cc1)O2", "note": "(stereo not given)", "outcome": "inactive"}
{"compound": "CC1(C)C(=O)NC(=O)N1CO", "outcome": "inactive"}
{"compound": "CCC(C)N(C)C(=O)c1cc2ccccc2c(-c2ccccc2Cl)n1", "note": "(stereo not given)", "outcome": "inactive"}
{"compound": "CN(C)CCCN1c2ccccc2Sc2ccc(Cl)cc21", "AC50": "33700 nM (active)"}
{"compound": "CCCCOC(=O)CCCCC(=O)OCCCC", "outcome": "inactive"}
{"compound": "CC(C)NCC(O)c1ccc(O)c(O)c1", "note": "(stereo not given)", "outcome": "inactive"}
{"compound": "O=C(NS(=O)(=O)/C=C/c1cccs1)c1ccc(F)cc1Br", "outcome": "inactive"}
{"compound": "CN(C)C(=O)NC1(c2ccccc2)CCN(CCC[C@]2(c3ccc(Cl)c(Cl)c3)CCCN(C(=O)c3ccccc3)C2)CC1", "outcome": "inactive"}
